Changes are numbered by the printed parent chain.
Experiments:
Assay in all cases: PBM; 200 nM protein, PBS
Settings in all cases: dsDNA, one strand shown
HOXB4 [1] = target: HOXB4 (Homo sapiens, UniProt P17483 148-234)
VENTX [2] = target: T1, VENTX (Homo sapiens, UniProt O95231 78-163, R121Q)
T1 sequence: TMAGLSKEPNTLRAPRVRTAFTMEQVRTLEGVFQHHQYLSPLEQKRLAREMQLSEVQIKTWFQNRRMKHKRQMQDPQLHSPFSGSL

HOXA4 [3] = target: HOXA4 (Homo sapiens, UniProt Q00056 201-287, W262R)
VENTX [4] = target: T2, VENTX (Homo sapiens, UniProt O95231 78-163)
T2 sequence: T1 sequence with Q44R

VENTX [5] = target: T3, VENTX (Homo sapiens, UniProt O95231 78-163, Y115F)
T3 sequence: T1 sequence with Y38F, Q44R

HOXA2 [6] = target: HOXA2 (Homo sapiens, UniProt O43364 129-215, R185T)
HOXA2 (Homo sapiens, UniProt O43364 129-215, R185T), sequence (O43364 129-215 R185T): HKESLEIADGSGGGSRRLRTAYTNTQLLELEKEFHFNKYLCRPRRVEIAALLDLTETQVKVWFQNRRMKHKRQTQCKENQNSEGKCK

HOXA4 [7] = target: HOXA4 (Homo sapiens, UniProt Q00056 201-287, R217L)
HOXA4 (Homo sapiens, UniProt Q00056 201-287, R217L), sequence (Q00056 201-287 R217L): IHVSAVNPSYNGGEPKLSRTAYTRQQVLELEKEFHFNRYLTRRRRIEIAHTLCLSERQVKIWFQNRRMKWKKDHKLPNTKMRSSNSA

HOXB4 [8] = target: HOXB4 (Homo sapiens, UniProt P17483 148-234, V174I)
HOXB4 (Homo sapiens, UniProt P17483 148-234, V174I), sequence (P17483 148-234 V174I): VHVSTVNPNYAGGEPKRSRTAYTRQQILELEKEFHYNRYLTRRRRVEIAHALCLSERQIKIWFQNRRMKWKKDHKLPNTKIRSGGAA

HOXA2 [9] = target: HOXA2 (Homo sapiens, UniProt O43364 129-215, R185K)
HOXA2 (Homo sapiens, UniProt O43364 129-215, R185K), sequence (O43364 129-215 R185K): as the sequence (O43364 129-215 R185T) above, with T57K counted along it

HOXA4 [10] = target: HOXA4 (Homo sapiens, UniProt Q00056 201-287)
HOXA4 (Homo sapiens, UniProt Q00056 201-287), sequence (Q00056 201-287): as the sequence (Q00056 201-287 R217L) above, with L17R counted along it

VAX1 [11] = target: VAX1 (Homo sapiens, UniProt Q5SQQ9 86-172)
VAX1 (Homo sapiens, UniProt Q5SQQ9 86-172), sequence (Q5SQQ9 86-172): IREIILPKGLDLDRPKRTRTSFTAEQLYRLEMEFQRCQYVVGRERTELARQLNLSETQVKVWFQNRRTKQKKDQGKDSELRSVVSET

VAX1 [12] = target: VAX1 (Homo sapiens, UniProt Q5SQQ9 86-172, T142I)
VAX1 (Homo sapiens, UniProt Q5SQQ9 86-172, T142I), sequence (Q5SQQ9 86-172 T142I): as the sequence (Q5SQQ9 86-172) above, with T57I counted along it

HOXA2 [13] = target: HOXA2 (Homo sapiens, UniProt O43364 129-215, Y150S)
HOXA2 (Homo sapiens, UniProt O43364 129-215, Y150S), sequence (O43364 129-215 Y150S): as the sequence (O43364 129-215 R185T) above, with Y22S, T57R counted along it

HOXA4 [14] = target: HOXA4 (Homo sapiens, UniProt Q00056 201-287, W262F)
HOXA4 (Homo sapiens, UniProt Q00056 201-287, W262F), sequence (Q00056 201-287 W262F): as the sequence (Q00056 201-287 R217L) above, with L17R, W62F counted along it

HOXA2 [15] = target: HOXA2 (Homo sapiens, UniProt O43364 129-215)
HOXA2 (Homo sapiens, UniProt O43364 129-215), sequence (O43364 129-215): as the sequence (O43364 129-215 R185T) above, with T57R counted along it

VAX1 [16] = target: VAX1 (Homo sapiens, UniProt Q5SQQ9 86-172, K157R)
VAX1 (Homo sapiens, UniProt Q5SQQ9 86-172, K157R), sequence (Q5SQQ9 86-172 K157R): as the sequence (Q5SQQ9 86-172) above, with K72R counted along it

HOXB9 = HOXB9 (Homo sapiens, UniProt P17482 171-250, T197M)
HOXB9, sequence (P17482 171-250 T197M): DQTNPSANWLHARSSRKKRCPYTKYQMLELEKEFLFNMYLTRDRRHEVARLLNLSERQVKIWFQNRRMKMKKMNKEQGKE

HOXA4 (Homo sapiens, UniProt Q00056 201-287, W262R), sequence (Q00056 201-287 W262R): as the sequence (Q00056 201-287 R217L) above, with L17R, W62R counted along it
HOXB4 (Homo sapiens, UniProt P17483 148-234), sequence (P17483 148-234): as the sequence (P17483 148-234 V174I) above, with I27V counted along it

Sequence | binding signal (HOXB4 [1]) | binding signal (VENTX [2]) | binding signal (HOXA4 [3]) | binding signal (VENTX [4]) | binding signal (VENTX [5]) | binding signal (HOXA2 [6]) | binding signal (HOXA4 [7]) | binding signal (HOXB4 [8]) | binding signal (HOXA2 [9]) | binding signal (HOXA4 [10]) | binding signal (VAX1 [11]) | binding signal (VAX1 [12]) | binding signal (HOXA2 [13]) | binding signal (HOXA4 [14]) | binding signal (HOXA2 [15]) | binding signal (VAX1 [16]) | binding signal (HOXB9)
CCTCATTA | 13.1 upbm affinity estimate (log intensity, higher = more binding, comparable within an allelic series) | 11.6 upbm affinity estimate (log intensity, higher = more binding, comparable within an allelic series) | 10.5 upbm affinity estimate (log intensity, higher = more binding, comparable within an allelic series) | 12.5 upbm affinity estimate (log intensity, higher = more binding, comparable within an allelic series) | 11.8 upbm affinity estimate (log intensity, higher = more binding, comparable within an allelic series) | 13.1 upbm affinity estimate (log intensity, higher = more binding, comparable within an allelic series) | 12.1 upbm affinity estimate (log intensity, higher = more binding, comparable within an allelic series) | 13.7 upbm affinity estimate (log intensity, higher = more binding, comparable within an allelic series) | 13.4 upbm affinity estimate (log intensity, higher = more binding, comparable within an allelic series) | 13.8 upbm affinity estimate (log intensity, higher = more binding, comparable within an allelic series) | 13.6 upbm affinity estimate (log intensity, higher = more binding, comparable within an allelic series) | 13.3 upbm affinity estimate (log intensity, higher = more binding, comparable within an allelic series) | 10.7 upbm affinity estimate (log intensity, higher = more binding, comparable within an allelic series) | 11.5 upbm affinity estimate (log intensity, higher = more binding, comparable within an allelic series) | 12.8 upbm affinity estimate (log intensity, higher = more binding, comparable within an allelic series) | 13.4 upbm affinity estimate (log intensity, higher = more binding, comparable within an allelic series) | 
ACTCATTA | 13 upbm affinity estimate (log intensity, higher = more binding, comparable within an allelic series) | 11.6 upbm affinity estimate (log intensity, higher = more binding, comparable within an allelic series) | 10.7 upbm affinity estimate (log intensity, higher = more binding, comparable within an allelic series) | 12.4 upbm affinity estimate (log intensity, higher = more binding, comparable within an allelic series) | 11.7 upbm affinity estimate (log intensity, higher = more binding, comparable within an allelic series) | 13 upbm affinity estimate (log intensity, higher = more binding, comparable within an allelic series) | 12.1 upbm affinity estimate (log intensity, higher = more binding, comparable within an allelic series) | 13.6 upbm affinity estimate (log intensity, higher = more binding, comparable within an allelic series) | 13.5 upbm affinity estimate (log intensity, higher = more binding, comparable within an allelic series) | 13.8 upbm affinity estimate (log intensity, higher = more binding, comparable within an allelic series) | 13.2 upbm affinity estimate (log intensity, higher = more binding, comparable within an allelic series) | 13.1 upbm affinity estimate (log intensity, higher = more binding, comparable within an allelic series) | 10.9 upbm affinity estimate (log intensity, higher = more binding, comparable within an allelic series) | 11.7 upbm affinity estimate (log intensity, higher = more binding, comparable within an allelic series) | 12.6 upbm affinity estimate (log intensity, higher = more binding, comparable within an allelic series) | 13.1 upbm affinity estimate (log intensity, higher = more binding, comparable within an allelic series) | 
GGCCCCCC | 7.99 upbm affinity estimate (log intensity, higher = more binding, comparable within an allelic series) |  |  |  |  |  |  | 7.93 upbm affinity estimate (log intensity, higher = more binding, comparable within an allelic series) |  |  |  |  |  |  |  |  | 8.33 upbm affinity estimate (log intensity, higher = more binding, comparable within an allelic series)
ATCATTAA | 13.5 upbm affinity estimate (log intensity, higher = more binding, comparable within an allelic series) | 11.7 upbm affinity estimate (log intensity, higher = more binding, comparable within an allelic series) | 10.9 upbm affinity estimate (log intensity, higher = more binding, comparable within an allelic series) |  | 11.7 upbm affinity estimate (log intensity, higher = more binding, comparable within an allelic series) | 13 upbm affinity estimate (log intensity, higher = more binding, comparable within an allelic series) | 12.9 upbm affinity estimate (log intensity, higher = more binding, comparable within an allelic series) | 14.2 upbm affinity estimate (log intensity, higher = more binding, comparable within an allelic series) | 13.5 upbm affinity estimate (log intensity, higher = more binding, comparable within an allelic series) | 14.2 upbm affinity estimate (log intensity, higher = more binding, comparable within an allelic series) | 13.2 upbm affinity estimate (log intensity, higher = more binding, comparable within an allelic series) | 13.2 upbm affinity estimate (log intensity, higher = more binding, comparable within an allelic series) | 10.9 upbm affinity estimate (log intensity, higher = more binding, comparable within an allelic series) | 12.5 upbm affinity estimate (log intensity, higher = more binding, comparable within an allelic series) | 12.7 upbm affinity estimate (log intensity, higher = more binding, comparable within an allelic series) | 13 upbm affinity estimate (log intensity, higher = more binding, comparable within an allelic series) | 10.3 upbm affinity estimate (log intensity, higher = more binding, comparable within an allelic series)
TCATTAAA | 13.1 upbm affinity estimate (log intensity, higher = more binding, comparable within an allelic series) |  | 10.8 upbm affinity estimate (log intensity, higher = more binding, comparable within an allelic series) |  |  | 12.5 upbm affinity estimate (log intensity, higher = more binding, comparable within an allelic series) | 12.5 upbm affinity estimate (log intensity, higher = more binding, comparable within an allelic series) | 13.8 upbm affinity estimate (log intensity, higher = more binding, comparable within an allelic series) | 13.1 upbm affinity estimate (log intensity, higher = more binding, comparable within an allelic series) | 13.9 upbm affinity estimate (log intensity, higher = more binding, comparable within an allelic series) | 13 upbm affinity estimate (log intensity, higher = more binding, comparable within an allelic series) | 13 upbm affinity estimate (log intensity, higher = more binding, comparable within an allelic series) | 10.9 upbm affinity estimate (log intensity, higher = more binding, comparable within an allelic series) | 11.9 upbm affinity estimate (log intensity, higher = more binding, comparable within an allelic series) | 12.3 upbm affinity estimate (log intensity, higher = more binding, comparable within an allelic series) | 12.9 upbm affinity estimate (log intensity, higher = more binding, comparable within an allelic series) | 10.2 upbm affinity estimate (log intensity, higher = more binding, comparable within an allelic series)
CTAATGAC | 13.2 upbm affinity estimate (log intensity, higher = more binding, comparable within an allelic series) | 11.9 upbm affinity estimate (log intensity, higher = more binding, comparable within an allelic series) | 10.6 upbm affinity estimate (log intensity, higher = more binding, comparable within an allelic series) | 12.5 upbm affinity estimate (log intensity, higher = more binding, comparable within an allelic series) | 11.9 upbm affinity estimate (log intensity, higher = more binding, comparable within an allelic series) | 13.1 upbm affinity estimate (log intensity, higher = more binding, comparable within an allelic series) | 12.1 upbm affinity estimate (log intensity, higher = more binding, comparable within an allelic series) | 13.9 upbm affinity estimate (log intensity, higher = more binding, comparable within an allelic series) | 13.7 upbm affinity estimate (log intensity, higher = more binding, comparable within an allelic series) | 13.9 upbm affinity estimate (log intensity, higher = more binding, comparable within an allelic series) | 13.3 upbm affinity estimate (log intensity, higher = more binding, comparable within an allelic series) | 13.2 upbm affinity estimate (log intensity, higher = more binding, comparable within an allelic series) | 10.9 upbm affinity estimate (log intensity, higher = more binding, comparable within an allelic series) | 12 upbm affinity estimate (log intensity, higher = more binding, comparable within an allelic series) | 12.9 upbm affinity estimate (log intensity, higher = more binding, comparable within an allelic series) | 13.2 upbm affinity estimate (log intensity, higher = more binding, comparable within an allelic series) | 
GTCATTAA | 13.3 upbm affinity estimate (log intensity, higher = more binding, comparable within an allelic series) | 12.1 upbm affinity estimate (log intensity, higher = more binding, comparable within an allelic series) | 10.9 upbm affinity estimate (log intensity, higher = more binding, comparable within an allelic series) | 12.6 upbm affinity estimate (log intensity, higher = more binding, comparable within an allelic series) | 12.1 upbm affinity estimate (log intensity, higher = more binding, comparable within an allelic series) | 13.2 upbm affinity estimate (log intensity, higher = more binding, comparable within an allelic series) | 12.9 upbm affinity estimate (log intensity, higher = more binding, comparable within an allelic series) | 13.9 upbm affinity estimate (log intensity, higher = more binding, comparable within an allelic series) | 13.8 upbm affinity estimate (log intensity, higher = more binding, comparable within an allelic series) | 14.1 upbm affinity estimate (log intensity, higher = more binding, comparable within an allelic series) | 13.4 upbm affinity estimate (log intensity, higher = more binding, comparable within an allelic series) | 13.4 upbm affinity estimate (log intensity, higher = more binding, comparable within an allelic series) | 11 upbm affinity estimate (log intensity, higher = more binding, comparable within an allelic series) | 12.6 upbm affinity estimate (log intensity, higher = more binding, comparable within an allelic series) | 12.9 upbm affinity estimate (log intensity, higher = more binding, comparable within an allelic series) | 13.3 upbm affinity estimate (log intensity, higher = more binding, comparable within an allelic series) | 10.4 upbm affinity estimate (log intensity, higher = more binding, comparable within an allelic series)
